Source: PubChem BioAssay
D3 antag: blocks the human D3 dopamine receptor; D3R cells, DiscoveRx beta-arrestin luminescence, antagonist mode; hits give low values; max response, negative = inhibition, %; P35462; hit rate 2.5% among 360,000; in the data active means max response below about -50%; inconclusive means no clear call, values can overlap the other calls; further: on the % scale 0 is the no-effect control and ±100 the full control effect
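Cells plated overnight at 1500 cells/well, then exposed to library compounds with dopamine controls for 90 minutes at 37 degrees C. DiscoveRx reagent added for 30–60 minutes at room temperature; luminescence read, quantitative HTS format.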
IDH1 R132H inh: inhibitors of human mutant IDH1 R132H; AID 602179; hit rate 0.093% among 390,000; O75874; Potency, µM (titrated, usually from 76.6 µM), inactives show at the top dose activity change, negative = inhibition, most hits filed as inhibitors; IDH1-R132H enzyme, NADPH consumption, diaphorase/resazurin fluorescence; further: potency means the concentration at half of the fitted maximal effect; on the % scale 0 is the no-effect control and ±100 the full control effect; nearly all actives have a fitted effect of over 65% in size
Target sequence (O75874 whole entry R132H, stated change not applied): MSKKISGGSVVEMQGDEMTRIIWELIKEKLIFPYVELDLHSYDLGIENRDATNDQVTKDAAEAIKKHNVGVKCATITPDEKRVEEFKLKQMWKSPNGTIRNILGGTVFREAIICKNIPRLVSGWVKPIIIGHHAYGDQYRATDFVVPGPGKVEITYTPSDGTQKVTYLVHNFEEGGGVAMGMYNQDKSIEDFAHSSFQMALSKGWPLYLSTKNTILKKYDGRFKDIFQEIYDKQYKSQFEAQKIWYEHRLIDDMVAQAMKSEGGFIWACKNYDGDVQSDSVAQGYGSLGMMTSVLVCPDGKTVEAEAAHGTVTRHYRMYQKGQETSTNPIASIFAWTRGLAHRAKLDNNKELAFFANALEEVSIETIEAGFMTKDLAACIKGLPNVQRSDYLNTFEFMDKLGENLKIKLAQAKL
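IDH1-R132H (0.5 ug/mL dispensed) in pH 7.5 Tris buffer was preincubated 30 min with compound, then given a substrate mix of 0.016 mM NADPH and 2 mM alpha-KG for 80 min at room temperature; remaining NADPH was read by diaphorase/resazurin fluorescence.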
Integrin act MD: integrin-mediated muscular dystrophy alleviation activation | Potency, µM (highest dose often 38.3 µM), without a hit: at the highest dose activation, most hits filed as activators | hit rate 0.064% among 350,000 | alpha7betagal myoblasts, beta-gal FDG fluorescence, 48 h;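 further: potency means the concentration at half of the fitted maximal effect; 100% = response of the positive control SU9516; nearly all actives have a fitted effect of over 60% in size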
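Alpha7betagal+/- myoblasts (passage 13) were plated 16-24 hr, then exposed to compounds (1:260 dilution of DMSO stock) for 48 hours at 37C. After MPER lysis, β-galactosidase reporter activity was read as FDG fluorescence (ex 480/em 540) after 30 minutes.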
D3 ag: agonists of human D3 dopamine receptor; hit rate 0.58% among 410,000; D3R DiscoveRx beta-arrestin cells, luminescence, 90 min; AID 652048; max activation, %; P35462; in the data active means max activation above about 30%; further: 0% is about no effect
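Cells at 1500/well, incubated overnight, then treated with pinned compounds (dopamine as control) for 90 min at 37 degrees C. DiscoveRx reagent added for 30 - 60 minutes at room temperature; luminescence read.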
B2AR arrestin: beta2AR (human) beta-arrestin recruitment activity. hit rate 0.02% among 330,000. beta-arrestin recruitment to beta2AR, cell-based reporter. Potency, µM (series often up to 46.1 µM), for inactives: at the top dose activation, hits mostly activators. P07550. AID 492947;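 further: potency means the concentration at half of the fitted maximal effect; 0% = DMSO controls and full agonism = EC100 isoproterenol or metaproterenol; nearly all actives have a fitted effect of over 65% in size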
Numbers without * were called inactive; ? = inconclusive; . = not tested or not shown; [ ] = remark or other dose. Only some compounds are listed: those with a hit (about 2.9% of all), similar ones and a draw of the others. Unless noted, the call rests on the fitted dose curve; in most records, active means well fitted curve in the direction sought with a large enough effect; inconclusive means small, poorly fitted or top-dose-only effect, or another doubt; inactive means no such curve, though single readings can be large; an effect the other way counts as inactive or inconclusive.

SMILES	D3 antag	IDH1 R132H inh	Integrin act MD	D3 ag	B2AR arrestin
Cc1ccc(C)c(N2CCN(C(=O)CCc3nc(-c4ccccc4C(F)(F)F)no3)CC2)c1	108	8%	-26%	39*	0%
CC(=O)N1CCC(N(Cc2ccco2)C(=O)Nc2ccc(Br)cc2F)CC1	.	0%	.	-24	.
CCCn1c(N)c(C(=O)CSc2nc(C)cs2)c(=O)[nH]c1=O	18	2%	17%	4	0%
Cc1cccc(C)c1OCC(O)CNC(C)C (configuration not stated)	-7	-1%	-11%	4	0%
CN1CCN(C(c2ccccc2)c2ccccc2)CC1	-80*	-7%	.	0	0%
Cc1ccc(-c2noc(-c3nnn(-c4ccc(Br)cc4F)c3C)n2)cc1	.	.	.	2	.
Cc1cc(=O)c(C(=O)O)cn1Nc1ccc(F)cc1	?	0%	7%	-10	0%
CCCCn1c(C)cc2c(c1=O)[C@H]1O[C@](CCCC)(Cc3c1ccc1ccccc31)O2	.	.	.	.	-2%[9.22 µM]
COc1cnc(-c2ccccn2)nc1Sc1cccc(Cl)c1	-71*	7%	-7%[7.66 µM]	-5	0%
C(=C\c1ccccc1)/CN1CCN(C(c2ccnc3ccccc23)c2nnnn2-c2ccc3c(c2)OCCO3)CC1 (configuration not stated)	-18	.	.	-10	.
OC(COc1ccc2c(c1)OCO2)CN1CCc2ccccc2C1 (configuration not stated)	-78*	7%	-17%	-35	0%
CCN(CC)S(=O)(=O)c1ccc(-c2nnc(SCC(C)=O)o2)cc1	-5	-1%	-17%	-2	0%
CC1O[C@@H](OCC2O[C@@H](Oc3cc(O)c4c(c3)OC(c3ccc(O)cc3)CC4=O)[C@H](O)[C@@H](O)[C@@H]2O)[C@H](O)[C@H](O)[C@H]1O (some centres not stated)	-58*	-12%	31%	-24	-1%
COc1ccc(-c2nc(C(=O)Nc3cccc(C(C)=O)c3)nn2-c2ccccc2Cl)cc1	.	6%	.	-11	.
C=CCn1c(=S)[nH]c2cc(C(=O)Nc3ccc(F)cc3)ccc2c1=O	2	9%	-53%	47*	0%
Brc1cccc(OCCN2CCCCC2)c1	-92*	16%	3%	-36	-1%
O=C(CSc1n[nH]c(=O)n1C1CC1)Nc1ccccc1	1	-2%	16%	3	0%
OC(COc1ccc(Cl)cc1)CN1CCN(c2ccccn2)CC1 (configuration not stated)	-8	2%	-9%	12	.
Clc1cccc(OCCCCN2CCCCC2)c1	?	7%	-17%	-2	0%
CCCc1nn2c(=O)cc(COC(=O)c3cccc(NC(=O)COc4ccccc4C)c3)nc2s1	.	-20%	.	5	.
COc1ccc2ccccc2c1CN1CCN(C)CC1	-82*	-2%	-22%	-9	3%
COC(=O)c1ccccc1NC(=O)CN1CCc2ccccc2C1	-15	1%	-25%	-4	-1%
COc1ccccc1N1CCN(CCCCOc2cccc3ccccc23)CC1	-69*	-1%	-47%	10	0%
COc1ccc(C(=O)CCN2CCCCCC2)cc1	-54*	2%	-63%	-57	-1%
O=C(Nc1nc2c(s1)CCCC2)c1cc(-c2ccccc2)nc2ccccc12	-81*	2%	-6%	-8	0%
SMILES	D3 antag	IDH1 R132H inh	Integrin act MD	D3 ag	B2AR arrestin
C[C@H]1O[C@H](O[C@H]2[C@H](O)[C@@H](O)[C@@H](O[C@H]3[C@H](O)[C@@H](O)[C@H](O)O[C@@H]3CO)O[C@@H]2CO)[C@H](O)[C@@H](O)[C@@H]1N[C@H]1C=C(CO)[C@@H](O)[C@H](O)[C@H]1O	.	.	.	0	.
Cc1ccc(S(=O)(=O)N2C[C@H]3C(=O)C[C@@H](c4ccccc4)N(S(=O)(=O)c4ccccc4C)[C@H]3C[C@H]2c2ccccc2)cc1	-9	.	.	1	.
Cc1ccc(S(=O)(=O)N/N=C/c2c(F)cccc2Cl)cc1	-87*	1%	-1%	-7	0%
CC1=NNC(=O)/C1=C\c1cn(-c2ccccc2)nc1-c1ccc(F)cc1	-69*	-16%	-77%	-3	0%
CCCc1[nH]nc2c1C(c1ccc(OCCN3CCOCC3)c(OC)c1)C(C#N)=C(N)O2 (configuration not stated)	-64*	2%	-19%	3	0%
O=C1CC(c2ccco2)CC(O)=C1C=Nc1cc(Cl)ccc1O (configuration not stated)	0	13%	-42%	-9	-1%
O=C(CNCc1ccc(Cl)cc1)Nc1ccc(C(=O)N2CCCCCC2)cc1	-65*	7%	-14%	-21	0%
N#C/C(=C\c1ccc(-c2cc(Cl)ccc2Cl)o1)C(=O)Nc1ccccc1C(=O)O	.	1%	.	33*	.
CN1CCN(C2Cc3ccccc3Sc3cc(C(F)(F)F)ccc32)CC1 (configuration not stated)	-96*	17%	-64%	-18	.
O=C(O)CNCC1COc2ccccc2O1 (configuration not stated)	16	2%	3%	0	0%
CC(C)OC(=O)NC(c1ccccc1)C(Cl)(Cl)Cl (configuration not stated)	-50*	8%	?	4	3%
COCCN1CCCC(CNCc2cn(C)nc2-c2ccc(Oc3ccccc3)cc2)C1 (configuration not stated)	-21	2%	-47%	-2	0%
COc1cc(C(=O)NCC(c2ccccc2)N(C)C)ccc1OCc1c(C)noc1C (configuration not stated)	-100*	12%	-10%	-26	0%
Cc1oc(-c2ccccc2Cl)nc1CSc1nncn2c1cc1occc12	.	-10%	.	-8	.
O=C(N/N=C/c1cc2c(cc1Br)OCO2)c1ccccn1	-5	-3%	12%	-18	0%
C[C@H](CO)N1C[C@H](C)[C@@H](CN(C)Cc2ccc(C(=O)O)cc2)Oc2c(NS(=O)(=O)c3ccccc3)cccc2C1=O	3	0%	21%	4	0%
NC(=O)CC[C@@H]1NC(=O)[C@@H]2CCCN2C(=O)c2cc([N+](=O)[O-])cc(I)c2NCCC[C@@H](C(=O)NC(CC(=O)O)C(N)=O)NC1=O (some centres not stated)	1	-5%	-1%	8	0%
COc1ccccc1NC(=S)NNC(=O)c1c(Cl)c(C)nn1C	-15	2%	4%	4	0%
CCCCOC(=O)c1cccc(NC(=O)c2cc3ccccc3o2)c1	.	-4%	.	-13	.
CSc1ccc(CN2CCC2(C)C(=O)NC2CCc3ccccc32)cc1 (configuration not stated)	-70*	.	.	5	.
CC1CCN(Cc2c(C#N)c3ccccc3n2C)CC1	-75*	10%	0%	1	0%
CN(C)c1cc(Nc2ccc(O)cc2)c([N+](=O)[O-])c2nonc12	-4	1%	-14%	-13	-1%
Cc1cccc(CN2CCN(C3CN(C4CCCC4)S(=O)(=O)C3)CC2)c1 (configuration not stated)	?	.	.	-11	.
CC1(c2ccccc2Cl)NC(=O)N(CC(=O)Nc2ccc3c(c2)OCO3)C1=O (configuration not stated)	-71*	3%	?	2	-1%
Cc1cc(N2CCOCC2)nc2ccc(NC(=S)NCc3ccc4c(c3)OCO4)cc12	10	-12%	10µM*	0	0%
C[C@@H]1CC=C[C@H]2[C@H]1C(=O)N(Cc1ccccc1)[C@H]2c1ccc(-c2ccc(F)cc2)cc1F	-22	-8%	39%	-12	-1%
CN1CCN(C(=O)CCNC(=O)Cn2ccc3ccccc3c2=O)CC1	?	7%	12%	-3	-1%
O=[N+]([O-])c1ccc(S(=O)(=O)N/N=C/c2ccc3c(c2)OCO3)cc1	-21	-11%	2%	17	0%
CSc1nc(=O)n(-c2ccccc2)c(C)c1C(C)=O	17	2%	9%	34*	0%
